# Measured values reported in the supplement of paper PMC7411054.
# Structures can show the parent of a compound that is named as a salt.
# Experiments:
# Test in all cases: lowest phenotypically active concentration; higher = less potent
# Conditions in all cases: treatment time: 24 h
# [1] = test system: HepG2-ACTB-RAB5A
# Procedure, shortened: (§1)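 After 24 h at 0.3, 1, 3 or 9 µM, with four wells per treatment, fifteen gene-edited A549, HepG2 and WPMY1 reporter lines carrying BFP, GFP and RFP/FusionRed were imaged live. Each well's live-cell features were expressed relative to solvent control wells. Deviation required ≥3 of 4 wells past the 95th percentile of control Euclidean distances, and reproducibility a median replicate Pearson correlation over the 95th percentile of non-replicates. Phenotypic activity rested on both.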
# [2] = test system: HepG2-TP53BP1-CLTA
# Procedure, shortened: as §1
# [3] = test system: WPMY1-TUBA1B-RELA
# Procedure, shortened: as §1
# [4] = test system: A549-GM130-SQSTM1
# Procedure, shortened: as §1
# [5] = test system: A549-TUBA1B-RELA
# Procedure, shortened: as §1
# [6] = test system: A549-TP53BP1-CLTA
# Procedure, shortened: as §1
# [7] = test system: WPMY1-TP53BP1-CLTA
# Procedure, shortened: as §1
# [8] = test system: WPMY1-CANX-COX4
# Procedure, shortened: as §1
# [9] = test system: A549-ACTB-RAB5A
# Procedure, shortened: as §1
compound,measurement,setting,value
COCCCOc1ccnc(CS(=O)c2nc3ccccc3[nH]2)c1C (configuration not stated) [rabeprazole],lowest phenotypically active concentration,[1],9 µM
CC(C)N(CCCNC(=O)Nc1ccc(C(C)(C)C)cc1)C[C@H]1O[C@@H](n2ccc3c(N)ncnc32)[C@H](O)[C@@H]1O,lowest phenotypically active concentration,[1],9 µM
same,lowest phenotypically active concentration,[2],1 µM
same,lowest phenotypically active concentration,[3],3 µM
CCc1c(C(=O)Nc2cc(S(=O)(=O)N(CC)CC)ccc2O)[nH]c(C)c1C(C)=O,lowest phenotypically active concentration,[1],9 µM
O=C(Nc1ccccc1)N1CCN(c2nc(-c3ccccc3)ns2)CC1,lowest phenotypically active concentration,[2],9 µM
CC(C)[C@@H](C)/C=C/[C@@H](C)[C@H]1CC[C@H]2C3=CC=C4C[C@@H](O)CC[C@]4(C)[C@H]3CC[C@]12C [Ergosterine],lowest phenotypically active concentration,[4],9 µM
same,lowest phenotypically active concentration,[5],9 µM
O=C(O)COc1ccc(Br)cc1/C=C1\SC(=S)N(Cc2cccnc2)C1=O,lowest phenotypically active concentration,[4],9 µM
COc1cc(-c2cn(C)c(=O)c3cnccc23)c(OC)cc1CN(C)C,lowest phenotypically active concentration,[6],9 µM
same,lowest phenotypically active concentration,[1],9 µM
same,lowest phenotypically active concentration,[3],9 µM
C[C@H](NC(=O)c1sccc1OCc1ccc(Cl)cc1)c1ccccc1,lowest phenotypically active concentration,[6],9 µM
same,lowest phenotypically active concentration,[7],3 µM
CCCc1cc2c(N3CCN(C4=NCC(C)(C)S4)CC3)ncnc2s1 [MI 2 dihydrochloride],lowest phenotypically active concentration,[4],9 µM
same,lowest phenotypically active concentration,[1],9 µM
same,lowest phenotypically active concentration,[2],9 µM
CC1=C(/C=C/C(C)=C/C=C/C(C)=C/C(=O)O)C(C)(C)CCC1 [isotretinoin],lowest phenotypically active concentration,[7],3 µM
Cc1cc(C)c(C)c(S(=O)(=O)Nc2ccc(N3CC[C@H](C(=O)O)C3)c3ccccc23)c1C,lowest phenotypically active concentration,[4],9 µM
c1ccc(-c2n[nH]cc2-c2ccnc3ccccc23)nc1,lowest phenotypically active concentration,[5],9 µM
same,lowest phenotypically active concentration,[2],9 µM
same,lowest phenotypically active concentration,[8],9 µM
COc1ccc(S(=O)(=O)ON=C2C=C(C)C(=O)C(C)=C2)cc1,lowest phenotypically active concentration,[4],9 µM
same,lowest phenotypically active concentration,[5],9 µM
same,lowest phenotypically active concentration,[3],9 µM
NCCCCNS(=O)(=O)c1ccc2c(Cl)cccc2c1 [W-13 hydrochloride],lowest phenotypically active concentration,[8],9 µM
same,lowest phenotypically active concentration,[3],9 µM
O=C(Nc1ccccc1)N1CCC(Cc2cnc3ccccc3c2)CC1,lowest phenotypically active concentration,[2],9 µM
Nc1ncnc2c1c(COc1cccc(Cl)c1)nn2C1CCOCC1,lowest phenotypically active concentration,[2],9 µM
Cc1nc[nH]c1C1CCN(c2nc3cccc4c3n2CCC4=O)CC1,lowest phenotypically active concentration,[2],9 µM
C#CCN[C@@H]1CCc2ccccc21 [rasagiline],lowest phenotypically active concentration,[2],9 µM
same,lowest phenotypically active concentration,[7],9 µM
Cc1ccc(C(=O)Oc2ccc(C(O)CNC(C)(C)C)cc2OC(=O)c2ccc(C)cc2)cc1 (configuration not stated) [bitolterol],lowest phenotypically active concentration,[8],9 µM
CN/C(=C/[N+](=O)[O-])NCCSCc1csc(CN(C)C)n1 [nizatidine],lowest phenotypically active concentration,[2],1 µM
NS(=O)(=O)C#Cc1ccccc1 [pifithrin-mu],lowest phenotypically active concentration,[3],9 µM
O=S(=O)(NCCCCCCc1ccccc1)c1cccc2c(Cl)cccc12,lowest phenotypically active concentration,[8],≤ 0.3 µM
CN(C)CCOC(c1ccccc1)c1ccccc1 [diphenhydramine],lowest phenotypically active concentration,[8],9 µM
same,lowest phenotypically active concentration,[7],9 µM
same,lowest phenotypically active concentration,[3],9 µM
CCOC(=O)c1ccc(N2NC(=O)/C(=C/c3ccc([N+](=O)[O-])o3)C2=O)cc1,lowest phenotypically active concentration,[8],9 µM
Oc1cc(O)cc(/C=C/c2ccc(O)c(O)c2)c1 [Piceatannol],lowest phenotypically active concentration,[3],9 µM
CCN1C(=O)NC(c2ccccc2)C1=O (configuration not stated) [ethotoin],lowest phenotypically active concentration,[8],3 µM
O=c1cc(-c2ccc(O)cc2)oc2cc(O)cc(O)c12 [Apigenin],lowest phenotypically active concentration,[2],9 µM
same,lowest phenotypically active concentration,[7],3 µM
same,lowest phenotypically active concentration,[3],9 µM
COc1ccc(CCN(C)CCCC(C#N)(c2ccc(OC)c(OC)c2)C(C)C)cc1OC (configuration not stated) [verapamil],lowest phenotypically active concentration,[9],9 µM
same,lowest phenotypically active concentration,[4],9 µM
same,lowest phenotypically active concentration,[5],9 µM
CS(=O)(=O)c1ccc(-c2nnc(/C=C/c3nnc(-c4ccc(C#N)cc4)o3)n2-c2ccccc2Cl)nc1,lowest phenotypically active concentration,[7],9 µM
Fc1ccc(Cl)cc1-c1nc(Nc2ccncc2)c2nccnc2n1,lowest phenotypically active concentration,[7],9 µM
COc1ccc2c3c(c(=O)n(C)c2c1OC)C=CC(C)(C)O3 [Veprisine],lowest phenotypically active concentration,[7],9 µM
C=C[C@H]1CN2CC[C@H]1C[C@H]2[C@H](O)c1ccnc2ccc(OC)cc12 [Quinine dihydrochloride],lowest phenotypically active concentration,[9],9 µM
same,lowest phenotypically active concentration,[4],3 µM
NC(=O)c1sc2c([N+](=O)[O-])cc(C(F)(F)F)cc2[n+]1[O-] [Cyclapolin 9],lowest phenotypically active concentration,[3],9 µM
O=C(O)/C(Cc1ccccc1[N+](=O)[O-])=N\Nc1nc(-c2ccc(Cl)c(Cl)c2)cs1,lowest phenotypically active concentration,[7],9 µM
CC(C)C(=O)Nc1ncc(-c2cc(C(F)F)nn2-c2c(Cl)cccc2Cl)s1,lowest phenotypically active concentration,[9],≤ 0.3 µM
same,lowest phenotypically active concentration,[1],3 µM
same,lowest phenotypically active concentration,[8],3 µM
same,lowest phenotypically active concentration,[3],3 µM
O=S(c1ccccc1)c1ccc2nnnn2n1 (configuration not stated),lowest phenotypically active concentration,[9],9 µM
same,lowest phenotypically active concentration,[8],9 µM
same,lowest phenotypically active concentration,[3],9 µM
